Only some compounds are listed: those with a hit (about 0.26% of all), similar ones and a draw of the others.
Epigenetic reg: epigenetic control regulation, reporter derepression | murine LDR cells, GFP reporter derepression, 30 h | 280,000 tested, 0.2% active | Potency, µM (top dose mostly 53.9 µM), for the others: at the top dose GFP activation, actives largely listed as activators; active = well fitted activation curve with a large enough effect; inconclusive = small, poorly fitted or top-dose-only effect; note: potency is the fitted concentration of half-maximal effect; % of control where 0% means no effect; nearly all actives have a fitted effect of over 60% in size
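In this reporter-derepression format, murine cells bearing a silenced integrated CMV-GFP locus incubate with test compound (30 h, 37 C), then are washed and imaged; fluorescent objects of 20–120 um count as induced cells.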
CXXC DNA block: blocks binding of human MLL CXXC domain to DNA; 290,000 tested, 0.037% active; AID 2662; MLL-CXXC / FITC-HOXA9 DNA fluorescence polarization; Q03164; Potency, µM (highest dose often 115 µM), for inactives: at the top dose activity change, negative = inhibition, most hits filed as inhibitors; active = well fitted inhibition curve with a large enough effect in the polarisation, with a control signal flat, not every such curve was filed as active; inconclusive = small, poorly fitted or top-dose-only effect, or effect the other way, or a change in a side signal; inactive = no such curve, though single readings can be large or run the other way; the % refers to the polarisation; note: potency is the fitted concentration of half-maximal effect
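Purified MLL-CXXC (added from a 7 uM solution) was preincubated 5 min at ambient with pinned compounds in 50 mM Tris-HCl pH 7.5, 50 mM NaCl, 1 mM DTT, 0.05% BSA. Fluorescein-labeled HOX-A9 DNA (50 nM solution) followed, 30 min, then polarization read.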
Menin MLL FP TR: inhibitors of human menin-MLL interaction, mutant MLL peptide | Menin + Texas Red MLL mutant peptide, fluorescence polarization | 270,000 tested, 0.23% active | Potency, µM (top dose mostly 61.6 µM), for the others: at the highest dose FP activity change, negative = inhibition, most hits filed as inhibitors | AID 1768; active = well fitted inhibition curve with a large enough effect in the polarisation, with a control signal flat, not every such curve was filed as active; inconclusive = small, poorly fitted or top-dose-only effect, or effect the other way, or a change in a side signal; inactive = no such curve, though single readings can be large or run the other way; the % refers to the polarisation; note: potency is the fitted concentration of half-maximal effect; % of control where 0% means no effect
Lamin A splicing: changes lamin A minigene splicing in HeLa cells | AID 1487 | HeLa LMNA splicing GFP/RFP minigene ratio, 48 h | 200,000 tested, 0.01% active | Potency, µM (top dose mostly 46.1 µM), inactives show at the top dose ratio change, negative = inhibition, usual class: inhibitors; active = well fitted inhibition curve with a large enough effect in the signal ratio, with a control signal flat, not every such curve was filed as active; inconclusive = small, poorly fitted or top-dose-only effect, or effect the other way, or a change in a side signal; the % refers to the signal ratio; note: potency is the fitted concentration of half-maximal effect; % is set by controls: 0 for no effect and ±100 for the full control effect
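S3 HeLa stable clones carrying a lamin A-EGFP splicing minigene plus DsRed2 were seeded at 600 cells/well in Opti-MEM with 2% FBS, pin-dosed and incubated 48 h at 37°C. Acumen cytometry (488 nm) gave the GFP/RFP total-intensity ratio.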
Menin MLL FP FL: menin-MLL binding inhibition, fluorescein peptide; Fluorescence polarization, fluorescein-MLL peptide displacement from menin; FP activity change, % at 61.4 µM; 290,000 tested, under 10 active; active = well fitted curve in the direction sought with a large enough effect in the polarisation, not every such curve was filed as active; inconclusive = small, poorly fitted or top-dose-only effect, or effect the other way, or a change in a side signal; inactive = no such curve, though single readings can be large or run the other way; the % refers to the polarisation; note: % of control where 0% means no effect
* hit, by the source's call; ? = inconclusive; . = no result given; ! = a repeat was not active; [ ] = remark or other dose.

SMILES	Epigenetic reg	CXXC DNA block	Menin MLL FP TR	Lamin A splicing	Menin MLL FP FL
Cc1ccc(C(C)C)c(OCc2ccc(C(=O)N/N=C/c3ccc(O)c(O)c3)cc2)c1	0%	-5%	?	?	8
CCCCCCCCCCOc1cc(OCCCCCCCCCC)cc(N(CC(=O)O)CC(=O)O)c1	.	.	-5%	.	2
COc1cccc(C(=O)Oc2c(CN3CCOCC3)cc(Cl)c3cccnc23)c1	4.5µM*	6%	-8%	?	0
O=C(Nc1ccc(SC(F)F)cc1)c1cccc2nc3ccccc3nc12	7.1µM*	-5%	-5%	2%	1
CN1CC(O)C2=CC(=O)C(=O)C=C21 (stereo not drawn)	1%	.	.	.	.
COc1ccc(-c2nc3c(c4c2C[C@H](c2ccccc2)OC4)CN(C(=O)Cc2cccs2)CC3)c(C)c1	.	.	-22%[11.7 µM]	11%[9.22 µM]	4[11.7 µM]
COc1ccc(NCc2ccc(OC)c(Cn3ccnc3)c2)c(OC)c1	.	11%	13µM*	.	4
Cc1ccc2nc3sc(C(=O)NCc4ccco4)c(N)c3cc2c1	16µM*	?	?	?	?
C[C@H](N)C(=O)NCC(=O)N[C@H]1CSSC[C@@H](C(=O)O)NC(=O)[C@H](CO)NC(=O)[C@H]([C@@H](C)O)NC(=O)[C@H](Cc2ccccc2)NC(=O)[C@H]([C@@H](C)O)NC(=O)[C@H](CCCCN)NC(=O)[C@H](Cc2c[nH]c3ccccc23)NC(=O)[C@H](Cc2ccccc2)NC(=O)[C@H](Cc2ccccc2)NC(=O)[C@H](CC(N)=O)NC(=O)[C@H](CCCCN)NC1=O	.	.	-24%	.	.
COC(=O)C1=C(C(=O)OC)[C@@H]2Nc3ccccc3[C@@]23C[C@@H](C(=O)OC)N(S(=O)(=O)c2cccs2)C3=N1	.	.	1%[11.7 µM]	-1%[9.22 µM]	1[11.7 µM]
Nc1c(C(=O)c2ccc(Cl)cc2)sc2nsc(SCCN3CCOCC3)c12	20µM*	?	.	.	?
O[N+]1=CC=CCC1=S.On1ccccc1=S.[Zn]	-1%	.	0%	.	0
O=C1S/C(=C/c2ccc(N3CCOCC3)o2)C(=O)N1Cc1ccc(F)cc1	14µM*	?	-1%	5%	?
COc1cc(C(=O)Nc2ccccc2-c2nc(-c3ccccc3)no2)cc(OC)c1OC	0.63µM*	.	.	.	.
CCOC(=O)c1ccc(-c2ccc(/C=C(\C#N)C(=O)Nc3ccc(C)cc3OC)o2)cc1	7%	.	.	.	.
COc1ccccc1NC(=O)Cn1nnc(-c2ccccc2NC(=O)c2cc3ccccc3oc2=O)n1	-1%	-11%	20µM*	-1%	-1
COc1ccc(NC(=O)c2sc3nc(C)cc(C)c3c2N)cc1	.	13%	7%	.	-4
O=C1N/C(=C/c2ccc(N3CCCC3)cc2)C(=O)N1c1ccccc1	16µM*	14%	?	3%	.
CCc1cccc(C)c1NC(=O)COC(=O)c1c2c(nc3ccccc13)/C(=C\c1cccs1)CCC2	0%	-3%	14µM*	?	15
COc1cccc(N=Cc2c(O)n(-c3cccc(C)n3)c(=O)c3ccccc23)c1	-1%	3%	1%	-6%	-6
Oc1ccc(CN2CCc3ccccc3C2)c2cccnc12	3.5µM*	22%	-14%	?	-2
O=C(c1ccc(Cc2nc3ccccc3[nH]2)cc1)N1CCOCC1	-2%	.	.	.	.
CCOC(=O)c1nn(-c2ccc(Cl)cc2Cl)c(=N)c(C#N)c1C	11µM*	4%	.	.	?
Cc1c(C(=O)N(C)C2CCCCC2)sc2nc3ccc(N)cc3n12	2%	.	-13%	.	6
CCCN(CCC)CC(O)Cn1cc(/C=C/C(=O)c2ccccc2)c2ccccc21 (stereo not drawn)	2%	41%	-8%	.	?
SMILES	Epigenetic reg	CXXC DNA block	Menin MLL FP TR	Lamin A splicing	Menin MLL FP FL
CCC(C=C[C@@H]1OC(=O)C=C[C@H]1C)=C[C@H](C)CC=CC(C)=C[C@@H](C)C(=O)[C@@H](C)[C@H](O)[C@@H](C)CC(C)=CC(=O)O	-1%[1.91 µM]	.	-22%[2.28 µM]	.	-7[2.29 µM]
CCCCCCCC/C=C/CCCCCCCC(=O)NCCOP(=O)(O)O	.	.	-12%	.	-12
COc1cc(/C=N/NC(=O)C2COc3ccccc3O2)ccc1O (stereo not drawn)	1%	-4%	.	.	-2
CCN1/C(=C/c2sc(-c3ccccc3C)c[n+]2C)Sc2ccccc21	2%	0%	25µM*	.	-2
CCCN1C(=O)/C(=C\C=C2/Sc3ccccc3N2CCO)SC1=S	?	34%	?	4%[46 µM]	?
COc1ccc(C(=O)Nc2ccc(NC(=O)c3cccs3)c(OC)c2)cc1Cl	0%	1%	?	2%[46 µM]	0
COc1ccc(-c2nn(-c3ccccc3)cc2/C=N/NS(=O)(=O)c2ccccc2)cc1	-1%	7%	?	-1%	1
N#C/C(=C\c1ccc(O)cc1)c1nc2ccccc2o1	1%	155%	.	.	?
O=C(NCCN1CCCCC1)c1ccc(Cc2nc3ccccc3[nH]2)cc1	3%	.	.	.	.
CCOC(=O)c1ccc(-c2ccc(/C=C(\C#N)C(=O)Nc3c(C)cccc3Cl)o2)cc1	11µM*	.	.	.	.
CN(C)c1ccc(NC(=O)C2C3C=CC(C3)C2C(=O)O)cc1 (stereo not drawn)	.	?	20µM*	.	-10
COc1cccc(/C=C2\SC(=S)N(CCCC(=O)Nc3cc(C)on3)C2=O)c1	.	6%	?	.	?
O=C(CO)[C@@H](O)C(O)[C@@H](O)CO (stereo partly drawn)	.	.	4%	.	1
COc1ccc(NC(=O)c2sc3nc(-c4cccnc4)ccc3c2N)cc1OC	7.1µM*	?	.	.	?
Oc1ccc(CN2CCN(c3ccccc3)CC2)c2cccnc12	3.5µM*	9%	0%	-15%	0
CCNc1ncc2nc(-c3ccc(Cl)cc3)c(=O)n(CCC#N)c2n1	.	.	1%	-6%	13
FC(F)Sc1ccc(NC(=S)NC(c2ccccc2)c2ccccc2)cc1	?	7%	16µM*	.	-1
c1ccc(-c2cc3c(ccc4nonc43)nn2)cc1	3%	6%	11%	1%	5
O=C(O)c1ccc(Cl)c(S(=O)(=O)Nc2ccccc2F)c1	-4%	.	.	.	.
CCS(=O)(=O)c1ccc(N=Nc2ccc(O)c3ncccc23)c(OC)c1	3.5µM*	-5%	?	.	6
Cc1ccc(NC(=O)c2sc3nc(-c4ccncc4)ccc3c2N)cc1	22µM*	.	.	.	.
COc1ccc(-c2cc(=O)c3ccc(O)cc3o2)cc1	-1%	.	22µM*!	.	3
O=C(NCCO)Nc1ccc2nc(-c3ccco3)c(-c3ccco3)nc2c1	-1%	35µM*	?	.	?
